According to PubChem BioAssay AID1159580 (chemical genetic matrix, 2015):
Where “and” joins values, the source holds several entries; their conditions need not be identical. Equal entries are not always repeated. The whole screen tested about 5,500 compounds, of which about 2,000 (36%) were called active. Another 18% or so got no clear call; they are omitted. Rule as the data show it: active = normalized growth mostly below about 0.91 (no sharp cut-off); inconclusive = no clear call, values can overlap the other calls; inactive = mostly above about 0.92. This is one part of the list.

Test: chemical genetic growth profiling, strain panel (AID 1159580);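 also: tested at 20 µM; growth read once vehicle control cultures reached saturation at 30 °C; 1 = growth at the plate median or of vehicle wells; lower values mean less growth of the strain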
Details: S. cerevisiae deletion strains, growth OD

Measured: normalized growth

C[C@H]1CC2C([C@@H](O)C[C@@]3(C)C2CC[C@]3(O)C(=O)CO)[C@@]2(C)C=CC(=O)C=C12 (stereo partly specified)
inactive: locus YAL013W, strain DEP1, active compounds read low 0.994 | locus YAL021C, strain ccr4, active compounds read low 1.01 | locus YAL026C, strain drs2, active compounds read low 1.02 | locus YAL030W, strain snc1, active compounds read low 1 | locus YBL061C, strain skt5, active compounds read low 0.991 | locus YBR009C, strain hhf1, active compounds read low 1.01 | locus YBR021W, strain FUR4, active compounds read low 0.972 | locus YBR023C, strain chs3, active compounds read low 1.01 | locus YBR171W, strain sec66, active compounds read low 0.993 | locus YBR229C, strain ROT2, active compounds read low 0.993 | locus YBR231C, strain swc5, active compounds read low 0.977 | locus YBR279W, strain paf1, active compounds read low 1.01 | locus YCL011C, strain gbp2, active compounds read low 1.03 | locus YCL016C, strain dcc1, active compounds read low 1.01 | locus YCL029C, strain bik1, active compounds read low 1.03 | locus YCL061C, strain MRC1, active compounds read low 0.999 | locus YCL069W, strain vba3, active compounds read low 0.993 | locus YCR088W, strain abp1, active compounds read low 1 | locus YDL005C, strain med2, active compounds read low 0.987 | locus YDL035C, strain GPR1, active compounds read low 0.993 | locus YDL040C, strain nat1, active compounds read low 1 | locus YDL074C, strain BRE1, active compounds read low 1.02 | locus YDL101C, strain DUN1, active compounds read low 1.01 | locus YDL134C, strain PPH21, active compounds read low 0.996 | locus YDL185W, strain tfp1, active compounds read low 1.01 | locus YDL192W, strain arf1, active compounds read low 1.01 | locus YDR001C, strain nth1, active compounds read low 1 | locus YDR069C, strain doa4, active compounds read low 0.994 | locus YDR101C, strain arx1, active compounds read low 1.02 | locus YDR137W, strain rgp1, active compounds read low 0.993 | locus YDR150W, strain NUM1, active compounds read low 0.988 | locus YDR159W, strain sac3, active compounds read low 1.01 | locus YDR162C, strain NBP2, active compounds read low 0.995 | locus YDR195W, strain ref2 0.934 | locus YDR297W, strain sur2, active compounds read low 0.987 | locus YDR318W, strain mcm21, active compounds read low 1.03 | locus YDR334W, strain swr1, active compounds read low 0.997 | locus YDR335W, strain msn5, active compounds read low 1 | locus YDR388W, active compounds read low 1.02 | locus YDR392W, strain spt3, active compounds read low 1.02 | locus YDR502C, strain sam2, active compounds read low 1.01 | locus YEL003W, strain gim4, active compounds read low 0.984 | locus YEL037C, strain rad23, active compounds read low 1 | locus YEL061C, strain CIN8 (second series), active compounds read low 1.01 | locus YEL061C, strain CIN8, active compounds read low 0.993 | locus YER015W, strain faa2, active compounds read low 1.01 | locus YER016W, strain bim1, active compounds read low 1 | locus YER110C, active compounds read low 1.01 | locus YER111C, strain swi4, active compounds read low 1 | locus YER155C, strain BEM2 (second series), active compounds read low 0.989 | locus YER155C, strain BEM2, active compounds read low 0.996 | locus YER167W, strain BCK2, active compounds read low 0.996 | locus YFR010W, strain ubp6, active compounds read low 0.982 | locus YGL078C, strain dbp3, active compounds read low 1.02 | locus YGL086W, strain mad1, active compounds read low 0.999 | locus YGL167C, strain pmr1, active compounds read low 0.988 | locus YGL173C, strain kem1, active compounds read low 0.986 | locus YGL227W, strain vid30, active compounds read low 0.992 | locus YGL240W, strain doc1, active compounds read low 0.972 | locus YGL248W, strain PDE1, active compounds read low 1 | locus YGL253W, strain hxk2, active compounds read low 0.997 | locus YGR078C, strain PAC10, active compounds read low 0.984 | locus YGR135W, strain pre9, active compounds read low 1.04 | locus YGR229C, strain SMI1, active compounds read low 0.986 | locus YGR252W, strain gcn5, active compounds read low 0.947 | locus YHR013C, strain ard1, active compounds read low 0.997 | locus YHR027C, strain rpn1, active compounds read low 1 | locus YHR030C, strain SLT2, active compounds read low 0.994 and 1.07 | locus YHR079C, strain IRE1 (second series), active compounds read low 1.02 | locus YHR079C, strain IRE1, active compounds read low 1.07 | locus YHR094C, strain hxt1, active compounds read low 1.02 | locus YHR129C, strain ARP1, active compounds read low 1 | locus YHR142W, strain chs7, active compounds read low 0.997 | locus YHR200W, strain rpn10, active compounds read low 1.01 | locus YIL066C, strain RNR3, active compounds read low 1 | locus YIL073C, strain SPO22, active compounds read low 1.01 | locus YIL125W, strain kgd1, active compounds read low 1 | locus YIR030C, strain dcg1, active compounds read low 1.02 | locus YJL092W, strain hpr5, active compounds read low 0.989 | locus YJL095W, strain BCK1 (second series), active compounds read low 0.997 | locus YJL095W, strain BCK1, active compounds read low 1.03 | locus YJL115W, strain asf1, active compounds read low 1 | locus YJL129C, strain trk1, active compounds read low 0.987 | locus YJL134W, strain LCB3, active compounds read low 1 | locus YJL154C, strain vps35, active compounds read low 1.01 | locus YJL164C, strain tpk1, active compounds read low 1.01 | locus YJL166W, strain qcr8, active compounds read low 0.97 | locus YJL168C, strain set2, active compounds read low 1.01 | locus YJL187C, strain SWE1 (second series), active compounds read low 1.01 | locus YJR043C, strain POL32, active compounds read low 1.01 | locus YJR066W, strain TOR1, active compounds read low 1.02
